Screens as filed in PubChem.
Smad3 inh – inhibitors of human Smad3 transcription factor binding; P84022; TR-FRET Smad3/Dy647-FoxH1 peptide binding, europium anti-His; inhibition, % at 25 µM; 88,000 compounds, 0.29% hits;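 active = compounds that reduce the energy-transfer binding signal between the protein and its labelled peptide by more than half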;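 also: 0% = Smad3 plus labelled peptide maximal FRET and 100% = peptide-only background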
ERa coact pot – ER-alpha (human) coactivator binding potentiation; P03372; TR-FRET ERalpha-LBD/SRC-Cy5 coactivator binding, 2 h; 100 = basal binding, no effect; coactivator binding (% of control), % at 25.6 µM; 86,000 compounds, 1.3% hits; AID 639; in the data active = activity above about 200%;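 also: binding measured in presence of low estradiol as agonist stimulus; 0% = peptide alone without receptor and 100% = receptor with peptide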
Target sequence (P03372 whole entry, looked up, the tested form may be a part): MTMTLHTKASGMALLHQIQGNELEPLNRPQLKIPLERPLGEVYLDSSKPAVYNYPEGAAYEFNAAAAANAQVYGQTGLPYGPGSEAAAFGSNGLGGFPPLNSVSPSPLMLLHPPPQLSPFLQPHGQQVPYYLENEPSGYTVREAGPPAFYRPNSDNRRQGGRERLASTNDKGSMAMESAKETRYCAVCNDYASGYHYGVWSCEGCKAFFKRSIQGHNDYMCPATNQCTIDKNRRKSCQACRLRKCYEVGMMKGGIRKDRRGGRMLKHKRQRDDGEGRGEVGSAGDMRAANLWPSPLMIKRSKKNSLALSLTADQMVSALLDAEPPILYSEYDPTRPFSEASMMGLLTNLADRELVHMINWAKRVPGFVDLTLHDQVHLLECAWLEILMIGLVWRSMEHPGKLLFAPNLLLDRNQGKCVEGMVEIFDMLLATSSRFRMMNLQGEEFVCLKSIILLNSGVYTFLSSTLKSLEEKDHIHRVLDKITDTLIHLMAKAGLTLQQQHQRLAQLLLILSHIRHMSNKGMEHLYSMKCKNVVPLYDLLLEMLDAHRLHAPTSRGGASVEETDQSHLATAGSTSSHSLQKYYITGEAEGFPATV
ERa SRC1 inh – blocks coactivator binding to human estrogen receptor alpha. TR-FRET ER-alpha LBD / SRC-1 peptide, estradiol-bound. P03372. inhibition, % at 25.6 µM. 86,000 compounds, 1.7% hits. AID 629; in the data active = inhibition above about 50%;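 also: 0% = receptor plus peptide control and 100% = peptide only without receptor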
ERb coact inh – blocks coactivator binding to human estrogen receptor beta; Q92731; TR-FRET ER-beta LBD / SRC1-Cy5 peptide binding; receptor agonist-loaded with 1 µM estradiol; inhibition, % at 25.6 µM; 86,000 compounds, 1.3% hits;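 active = compounds whose percent inhibition of the receptor-coactivator binding signal exceeds about 50% in the single-dose screen, limit read from the data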;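 also: 0% = receptor plus peptide wells without compound and 100% = peptide-only wells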
FAK blocker – blocks human focal adhesion kinase activity; Q05397; biochemical FAK kinase activity assay; inhibition, %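 (tested at 7 µM)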; 97,000 compounds, 0.84% hits; in the data active = inhibition above about 19%;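 also: 0% = DMSO and 100% = reference compound high control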
The depositor's hits bear a star; · = no result shown; [ ] = remark or other dose. Compounds with a hit are over-represented: about 3.3% of the library has one in this group of screens.

SMILES	Smad3 inh	ERa coact pot	ERa SRC1 inh	ERb coact inh	FAK blocker
CCOC(=O)C1=C(CSc2nc3ccccc3s2)NC(=O)NC1c1cccc([N+](=O)[O-])c1 (stereo not given)	·	·	·	·	-0.8
CCSc1nc2ccccc2n1C(=O)Oc1ccccc1	-6.6	496.8*[fluorescence artefact?]	-45.0	4.2	-2.1
Cc1nnc(NC(=O)Cc2cccs2)s1	10.9	50.4	74.2*	72.6*[fluorescence artefact?]	6.5
O=C1C2C3C=CC(C3)C2C(=O)N1c1cccc2cccnc12 (stereo not given)	-4.1	65.1	39.8	51.1*	0.5
Cc1c2cc[n+](CCN3CCCCC3)cc2c(C)c2c1[nH]c1ccc(O)cc12	8.8	·	·	·	·
OC[C@@H](O)[C@@H](O)[C@@H](O)[C@@H](O)c1nc2ccc(Cl)cc2[nH]1	-10.0	·	·	·	·
COc1ccc(C(=O)[C@H](Br)[C@H](Br)C(=O)O)cc1	25.6	·	·	·	·
CCOc1ncccc1C(=O)OCc1cc(=O)oc2c(C)c(C)ccc12	-26.8	286.7*[fluorescence artefact?]	47.8	43.7	·
Cc1ccc(S(=O)(=O)N2CCC(C(=O)N[C@H](C(=O)NCc3ccco3)C(C)C)CC2)cc1	-0.4	97.9	57.4*[fluorescence artefact?]	50.3*[fluorescence artefact?]	0.6
Cc1cccc(C(OC(=O)c2ccco2)C(=O)NCc2ccccc2)n1 (stereo not given)	-4.7	52.8	68.0*[fluorescence artefact?]	73.9*[fluorescence artefact?]	-4.7
Cc1ccc2ccc(C(Nc3ccccn3)c3ccccc3)c(O)c2n1 (stereo not given)	-9.7	49.8	48.6	35.6	0.7
Cc1nc(COC(=O)c2ccc(S(=O)(=O)N3CCCC3)cc2)cs1	0.6	115.6	-5.3	-7.2	1.8
COC(=O)c1ccc(COC(=O)c2ccc(S(=O)(=O)N3CCC(C)CC3)cc2)o1	-5.6	730.0*	18.7	7.0	1.3
C=CCOCC(O)CS(=O)(=O)Cc1ccc(Cl)cc1 (stereo not given)	7.5	112.2	-7.3	-5.3	-1.4
Cc1nn(-c2ccccc2)c2sc(C(=O)OCN3C(=O)c4ccccc4C3=O)cc12	-8.4	108.6	59.7*	34.1	·
Cc1ccc(C2SCC(=O)N2Cc2cn3ccsc3n2)o1 (stereo not given)	63.9*[fluorescence artefact?]	89.4	-3.3	4.1	-6.3
COc1cc(C(=O)OCC(=O)Nc2c(F)c(F)c(F)c(F)c2F)cc(OC)c1OC	-3.4	95.3	58.0*	37.4	-0.7
Nc1ccn([C@H]2O[C@@H](COP(=O)(O)O)[C@H](O)[C@H]2O)c(=O)n1	78.7*	·	·	·	·
O=[N+]([O-])c1ccc2ncccc2c1CCc1c([N+](=O)[O-])ccc2ncccc12	8.2	·	·	·	·
CCN(CC)C(=O)C1CCCN(C(=O)Nc2ccc(NC(=O)N3CCCC(C(=O)N(CC)CC)C3)cc2)C1 (stereo not given)	3.6	90.2	-4.4	-10.5	-2.1
CC(=O)c1oc2ccccc2c1NC(=O)COC(=O)c1ccc(-n2nc(C)cc2C)cc1	-0.7	79.2	75.0*[fluorescence artefact?]	32.5	·
C=CCn1c(=O)c(C(=O)Nc2cccnc2)c(O)c2ccccc21	29.0	131.8	43.3	20.7	23.0*
Cc1nn(-c2ccccc2)c(C)c1NC(=O)Cc1cccs1	5.1	61.8	58.9*[fluorescence artefact?]	53.4*	·
N#CC(CC(=O)O)=C(c1ccccc1)c1ccccc1	-3.7	·	·	·	·
NC(=O)C1CCN(c2nc(-c3ccccc3)nc3c2oc2ccccc23)CC1	-19.7	343.6*[fluorescence artefact?]	21.9	36.5	-2.8
SMILES	Smad3 inh	ERa coact pot	ERa SRC1 inh	ERb coact inh	FAK blocker
COc1ccc(-c2cc3nc4c(c(=O)n3[nH]2)CCC4)cc1	-1.1	39.5	52.0*[fluorescence artefact?]	42.9	0.2
O=C1CN(C(=O)c2cccs2)c2ccccc2N1	7.9	965.9*[fluorescence artefact?]	2.1	14.0	0.7
COc1ccc(/C=N/Nc2ncc(-c3ccccc3)cn2)c(OC)c1	17.8	422.2*[fluorescence artefact?]	38.5	26.9	40.4*
O=C(NCc1ccco1)c1ccc(S(=O)(=O)N2CCOCC2)cc1	-7.6	37.4	70.0*[fluorescence artefact?]	56.2*[fluorescence artefact?]	10.6
CCOC(=O)N1CCN(c2cc(NCCC(=O)O)c3c4c(onc24)-c2ccccc2C3=O)CC1	-7.7	51.0	9.7	65.0*[fluorescence artefact?]	·
Cn1c(SCC(=O)N2CCOCC2)nc2cccnc21	-3.9	435.1*[fluorescence artefact?]	19.2	22.3	0.6
COc1ccc(-n2nnnc2SCC(=O)Nc2nnn(C)n2)cc1	6.5	120.4	-9.3	1.7	-1.9
Cc1cc(C(=O)CSC(=S)SC(C)(C)C)ccc1Cl	15.9	·	·	·	·
O=C(O)c1ccccc1-c1ccccc1C(=O)Nc1ccc2c(c1)Cc1ccccc1-2	22.8	·	·	·	·
CCCC1=NN2C(=N)/C(=C\c3ccc(SCc4ccco4)o3)C(=O)N=C2S1	10.4	60.8	83.8*[fluorescence artefact?]	69.5*	10.6
CCCCSc1nc2c(cnn2-c2ccc(C)c(C)c2)c(=O)[nH]1	5.5	168.3	-2.4	22.4	7.4
CC(C)c1nnc(NC(=O)C2CCCCC2)s1	1.5	113.8	-3.0	-11.5	5.1
O=C(Nc1ccc(Cc2ccncc2)cc1)C1CCC(N2C(=O)C3CC=CCC3C2=O)CC1 (stereo not given)	56.4*	63.6	55.3*	52.8*	0.6
CCN(CC(=O)O)CC(=O)O	-8.2	·	·	·	·
CCOC(=O)c1c(N)sc(=S)c2c1CCC2	7.7	44.8	54.6*[fluorescence artefact?]	69.6*	-0.5
COc1ccc(C2C(C#N)=C(C)NC3=C2C(=O)c2ccccc23)cc1 (stereo not given)	12.5	126.4	6.7	3.1	1.9
Cc1cccc2sc(NC(=O)C3CCCO3)nc12 (stereo not given)	3.4	113.1	-8.6	-6.8	-1.2
O=C(CCC1N=C2c3ccccc3N=C(SCc3cccc(Cl)c3)N2C1=O)NCc1ccco1 (stereo not given)	4.6	256.7*[fluorescence artefact?]	39.2	22.9	5.0
CCOC(=O)c1cnc2ccc(OCC)cc2c1N1CCN(c2ccccc2)CC1	4.6	74.8	4.4	-3.0	-2.3
CC1(C)S[C@H]2[C@H](C(=O)O)N=C(Cc3ccccc3)N2[C@H]1C(=O)O	10.2	·	·	·	·
CC12CCC(=O)N1C(C(=O)OCC(=O)Nc1sccc1C#N)CS2 (stereo not given)	13.7	37.0	91.0*[fluorescence artefact?]	68.4*	3.2
CCNC(=O)CC1C(=O)N(c2ccc(F)cc2)C(=O)N1Cc1ccc(OC)cc1 (stereo not given)	1.7	138.1	54.7*[fluorescence artefact?]	-2.6	5.2
Cc1cc(NC(=O)c2cc(C(C)C)on2)nn1Cc1ccc(Cl)cc1	-14.4	88.0	12.4	17.9	-0.9
O=C(NCc1ccco1)c1ccc(=O)[nH]n1	6.4	53.1	45.0	66.6*[fluorescence artefact?]	2.0
O=C(CCC(=O)c1cccs1)Nc1nnc(C2CC2)s1	-22.8	64.5	52.4*	41.6	1.3
SMILES	Smad3 inh	ERa coact pot	ERa SRC1 inh	ERb coact inh	FAK blocker
COC(=O)c1ccc(CSc2nc3c(cnn3-c3ccc(C)c(C)c3)c(=O)[nH]2)o1	11.0	129.1	79.9*	44.9	1.1
O=S(=O)(/N=C(/Sc1ccccc1)c1ccccc1)c1ccccc1	4.9	63.9	77.0*	54.2*[fluorescence artefact?]	0.6
CC12CCC(=O)N1C(C(=O)Nc1cccc3ccccc13)CS2 (stereo not given)	5.5	123.4	-4.5	2.4	·
CN(C1CCCCC1)S(=O)(=O)c1ccc(S(=O)(=O)N2CCN(CCC#N)CC2)cc1	3.3	112.8	-8.0	53.8*	0.2
CC(=O)Oc1ccc(N2C(=O)CCC2=O)cc1	-9.8	97.8	-1.4	2.4	0.7
c1ccc(C2(Cn3ccc4ccccc43)OCCO2)cc1	2.3	136.9	98.6*[fluorescence artefact?]	-6.0	-2.9
O=C(c1ccc2c(c1)[nH]c(=S)n1c3ccccc3nc21)N1CCN(c2ncccn2)CC1	0.2	72.6	50.6*[fluorescence artefact?]	-3.8	-1.1
